The campaign covered roughly 200,000 compounds. About 780 (0.39%) were called active. Many of the other results were omitted from the sample, so actives are more common in it than they were. Values without a mark were called inactive. Rule as the data show it: active = TR-FRET ratio above about 2000; inactive = the rest.
Assay: TR-FRET signal artefacts, primary screen, artefact control for PPARgamma SRC-2 agonist project, biochemical (AID 1049)
Details: TR-FRET artefact counter-screen; at 8 µM; hits give high values

| Compound | TR-FRET ratio |
| --- | --- |
| CC(=O)N1c2ccccc2N(Cc2ccc([N+](=O)[O-])cc2)C(=O)C1(C)C | 1510 |
| COc1ccc(C2CC(c3ccccc3)=NN2C(=O)COC(=O)COc2ccccc2)cc1 (stereo not given) | 1620 |
| COc1ccc(C(=O)NC2CCN(C(=S)NCCc3ccccc3)CC2)cc1 | 1560 |
| CCOc1ncccc1C(=O)OCC(=O)NC1CC1 | 1600 |
| CCC(c1nnnn1C1CCCC1)N(Cc1cccs1)Cc1cc2cccc(C)c2[nH]c1=O (stereo not given) | 1590 |
| Cc1cc(NC(=O)CSc2nnc(Nc3ccccc3F)s2)no1 | 1500 |
| O=C(c1ccccc1Cl)N(Cc1ccccc1F)N1C(=O)CCCC1=O | 1650 |
| COC(=O)[C@@H]1CC[C@H](C)[C@@H](c2ccc(C)cc2)N1C(=O)c1ccc(/C=N/O[C@H](C)c2cn([C@@H]3COC[C@H]3O)nn2)cc1 | 1550 |
| COc1ccc(-n2c(O)c(C=NCC(c3ccco3)N3CCCC3)c3ccccc3c2=O)cc1OC (stereo not given) | 1590 |
| COc1ccc(-c2csc(Cc3nc(O)cs3)n2)cc1 | 1650 |
| CC(C(=O)N1CCOCC1)N1c2cccc3cccc(c23)S1(=O)=O (stereo not given) | 2090 (active) |
| CC(=O)c1cccc(CN2CCC(CO)(Cc3ccccc3)CC2)c1 | 1590 |
| Cc1cc([N+](=O)[O-])nn1CCCC(=O)Nc1cccnc1Cl | 1580 |
| COc1cc(NC(=O)COC(=O)CSc2ccc3ccccc3c2)c(C)cc1[N+](=O)[O-] | 1450 |
| COc1cccc(CN2CCNC(=O)C2CC(=O)N(C)CCc2ccccn2)c1 (stereo not given) | 1620 |
| COCCNC(=S)N/N=C/c1c(C)[nH]c2ccccc12 | 1410 |
| CCOC(=O)c1sc(NC(=O)COc2ncnc3ccccc23)c(C(=O)OCC)c1C | 1580 |
| Cc1cc(OCC(=O)NC2CCN(C)CC2)ccc1[N+](=O)[O-] | 1540 |
| COc1ccc(-c2nnco2)cc1OC | 1520 |
| CC(=O)c1ccc(-n2nnnc2SCC(=O)N2CCN(C(=O)c3ccco3)CC2)cc1 | 1580 |
| COc1cc(C2C(C(=O)c3ccc(C)o3)=C(O)C(=O)N2CCc2ccccc2)ccc1O (stereo not given) | 1530 |
| O=c1[nH]cnc2c1c(-c1ccccc1)cn2-c1ccc(F)cc1 | 1650 |
| COc1ccc(OC)c(Cc2nnc(CCC(=O)NC3CCCC3)o2)c1 | 1590 |
| O=C(Nc1ccc2oc(-c3ccccc3F)nc2c1)c1ccco1 | 1310 |

| Compound | TR-FRET ratio |
| --- | --- |
| CCOC(=O)N/N=C/c1cccnc1 | 1680 |
| O=C(O)Cc1sc(-c2ccc(C(=O)O)cc2)nc1-c1ccccc1 | 1800 |
| O=C(CSc1nc2c(cnn2-c2ccc(F)cc2)c(=O)[nH]1)N1CCCCCC1 | 1460 |
| COc1cc2c(cc1OC)C(Nc1ccc(S(N)(=O)=O)cc1)=NC(C)(C)C2 | 2460 (active) |
| Cc1ccc(C)c(Cn2cnc3c(oc4ccccc43)c2=O)c1 | 1620 |
| CN(C)c1ccc(N/C=C/C(=O)C(F)(F)F)cc1 | 2200 (active) |
| Cc1cc(C)c(NC(=O)c2oc3ccccc3c2COc2ccccc2)c(C)c1 | 1540 |
| COc1cc(/C=N/N=C(\N)c2nonc2N)cc(OC)c1OC | 1490 |
| CC(=O)Nc1ccc(S(=O)(=O)Oc2ccc(/C=N/N=C3/NC(=O)C(CC(=O)O)S3)cc2)cc1 (stereo not given) | 1610 |
| COc1ccc2c(Cl)c(C(=O)NCc3ccco3)sc2c1 | 1570 |
| O=C(c1cc2sccc2n1Cc1ccc(F)cc1)N1CCc2ccccc21 | 2950 (active) |
| Cc1ccc(-c2cc(C(=O)NCc3cn(C)nc3C)c3cc(Br)ccc3n2)cc1 | 2980 (active) |
| CCOC(=O)C1CCN(C(=O)Cn2cc(C#N)c3ccccc32)CC1 | 1470 |
| CCCn1c(N)c(C(=O)CSc2nc3ccccc3c(=O)n2-c2ccc(OC)cc2)c(=O)[nH]c1=O | 1480 |
| COc1ccc(C2=NN(c3nc4ccccc4s3)C(=O)C2)cc1 | 1550 |
| O=C1NC(c2cccc(Cl)c2)Nc2ccccc21 (stereo not given) | 1540 |
| CC(=O)c1sc2nc(SCC(=O)N3CCCCC3)[nH]c(=O)c2c1C | 1990 (active) |
| CN(CC(=O)N1CCN(c2ccccc2)CC1)S(=O)(=O)c1cccs1 | 1460 |
| Cc1nc(-c2ccccc2)sc1C(=O)/C=C/c1ccccc1 | 1450 |
| O=C(Oc1ccccc1)Oc1ccc2c(c1)oc(=O)c1ccccc12 | 2370 (active) |
| CCOc1ccc(N2CC(C(=O)NCCN3C(=O)S/C(=C\c4cccnc4)C3=O)CC2=O)cc1 (stereo not given) | 1470 |
| COc1cc(C2C(C(=O)c3ccc(C)o3)=C(O)C(=O)N2Cc2cccnc2)ccc1O (stereo not given) | 1570 |
| COc1cccc(NC(=S)N(Cc2ccc(C)cc2)Cc2ccccn2)c1 | 1700 |
| COC(=O)c1cc2n(n1)CCCNC2=O | 1460 |

| Compound | TR-FRET ratio |
| --- | --- |
| Cc1cccc2cc(CN(Cc3cccs3)C(c3nnnn3C3CCCC3)C(C)C)c(=O)[nH]c12 (stereo not given) | 1580 |
| Cc1nc2ccccc2cc1OCc1ccc(F)cc1 | 1730 |
| Cc1cc2ccccc2n1CCNC(=O)COc1ccc2ccccc2c1 | 3050 (active) |
| c1ccc(COc2nsnc2N2CCOCC2)cc1 | 1720 |
| CCN1CCC2(CCN(Cc3cn[nH]c3-c3ccc(OC)c(F)c3)C2)C1 (stereo not given) | 1730 |
| CCOC(=O)c1cc2sccc2n1Cc1ccc(C#N)cc1 | 1400 |
| COc1ccccc1C1/C(=C(/O)c2ccc(OC(C)C)cc2)C(=O)C(=O)N1c1cc(C)on1 (stereo not given) | 1930 |
| Nc1c(NCCc2ccccc2)c2ccccc2oc1=O | 1500 |
| Cc1ccc(-c2nc(C)sc2CC(=O)O)cc1 | 1600 |
| CCN(CC)CCCNC(=O)c1cc(-c2cccc(Cl)c2)on1 | 1610 |
| COc1ccc(Cl)cc1C(=O)NCc1cn(C)nc1C | 1670 |
| CC1(C)CC(=O)C/C(=N\NC(=O)c2cccs2)C1 | 1760 |
| CNc1nccc(-c2ccc(Cl)cc2)c1C#N | 1580 |
| Cc1ccc(CN(Cc2cccnc2)C(=S)Nc2cccc(Cl)c2C)cc1 | 1420 |
| Cc1cc(C)c(NC(=O)CS(=O)CC(=O)Nc2cccnc2)c(C)c1 (stereo not given) | 1340 |
| COc1cc(/C=C/C(=O)OCC(=O)NC(=O)NCc2ccccc2)ccc1OCC#N | 1430 |
| COC(=O)CN1C(=O)N/C(=C/c2ccc(OC)c(C)c2OC)C1=O | 1240 |
| O=C(COC(=O)c1c2c(nc3ccccc13)CCCC2)c1ccc(Br)s1 | 2060 (active) |
| Cn1c(=O)cc(SCC(=O)N2CCN(C(=O)c3ccco3)CC2)c2ccccc21 | 2320 (active) |
| Cc1ccc(-c2csc(SCC(=O)Nc3cc(C)on3)n2)cc1 | 1440 |
| Cn1c(-c2sc3cc(C(F)(F)F)cnc3c2-c2ccccc2)n[nH]c1=S | 2810 (active) |
| O=C(CSCc1ccccc1)N1CCc2ccccc21 | 1410 |
| C/C(CC(=O)NC(C)(C)C)=N\NC(=O)c1ccco1 | 1540 |
| O=C(Nc1cccc(O)c1)c1ccc(C(=O)c2ccccc2)o1 | 1480 |

| Compound | TR-FRET ratio |
| --- | --- |
| C=CCn1c(-c2sc(-c3ccccc3)nc2C)n[nH]c1=S | 1590 |
| CCc1ccc(CN(C)Cc2nc(Cc3ccccc3)no2)nc1 | 1650 |
| CCOC(=O)c1ccc(NC(=O)c2cc(=O)[nH]c3ccccc23)cc1 | 1510 |
| COC(=O)C(C)NC(=O)COc1ccc2ccccc2c1 (stereo not given) | 1440 |
| O=C(O)Cc1sc(-c2ccccc2)nc1-c1cccs1 | 2400 (active) |
| CC(O)c1cccc(NC(=O)Cc2cccc3ccccc23)c1 (stereo not given) | 1490 |
| CCN(CC)S(=O)(=O)c1ccc(N(C)Cc2cccc(OC)c2OC)nc1 | 1770 |
| O=C(c1ccc2ccccc2n1)N1CCN(c2ccccc2Cl)CC1 | 1700 |
| O=S(=O)(/N=C(/Nc1ccccc1)c1ccccc1)c1cccs1 | 1640 |
| Cc1ccc(-c2nc(-c3cccnc3)sc2CC(=O)Nc2ccc(C)c(Cl)c2)cc1 | 2240 (active) |
| O=C(/C=C/c1ccc(Cl)cc1Cl)NCc1ccco1 | 1530 |
| CC(NC(=O)COC(=O)c1cc(=O)[nH]c2ccccc12)c1ccccc1 (stereo not given) | 1810 |
| CC(=O)Oc1ccc2c(C)c(CC(C)O)c(=O)oc2c1 (stereo not given) | 1440 |
| Cc1nn(CC#N)c(=O)n1N(C)c1ncc(C(F)(F)F)cc1Cl | 1490 |
| C/C(N)=C(/C#N)C(=O)COC(=O)c1cc(-c2ccccc2)nc2ccc(Br)cc12 | 1540 |
| Cn1c(=O)cc(SCC(=O)N2CCCC2)c2cc(Cl)ccc21 | 2940 (active) |
| CCN=C1S/C(=C\c2cc(Br)ccc2OCC(=O)OCC)C(=O)N1CC | 1500 |
| c1ccc(CSc2ncnc3c2sc2nc(N4CCOCC4)c4c(c23)CCCC4)cc1 | 2910 (active) |
| COc1cc2c(cc1O)C(SC)=NC(C)(C)C2 | 1660 |
| CN(C)C(=O)c1ccc2c(c1)C1C3CCC(C3)C1C(c1ccccc1)N2 (stereo not given) | 1630 |
| O=C(CSc1cccc2cccnc12)N/N=C/c1cccnc1 | 2120 (active) |
| CN1CCN(/N=C/c2ccc(C#N)cc2)CC1 | 1460 |
| CCOC(=O)C1CCN(C(=O)CSc2cc(=O)n(C)c3ccccc23)CC1 | 2840 (active) |

Source: PubChem BioAssay AID1049 (The Scripps Research Institute Molecular Screening Center, 2008)
